The source of these data is PubChem BioAssay (NCATS).

Unmarked numbers belong to inactive results. Results filed as inconclusive are left out. The source made the active and inactive calls. The call rests on the fitted dose curve; in most records, active means well fitted curve in the direction sought with a large enough effect; inconclusive means small, poorly fitted or top-dose-only effect, or another doubt; inactive means no such curve, though single readings can be large; an effect the other way counts as inactive or inconclusive.

Test [1] has as its target Lysine-specific demethylase 5B (Homo sapiens) (UniProt Q9UGL1). The experiment in a line: Optimization screen for KDM5B Histone Demethylases FDH coupled qHTS against the LOPAC library (AID 1347166). The gist of the method: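 KDM5BDeltaAP (200nM final) preincubated 10 min with compound, then 12.5uM H3K4Me3, 25uM a-ketoglutarate, ascorbate, Fe(II), NAD+ and FDH added; 50mM HEPES pH 7.5, 0.01% Tween-20. NADH fluorescence (340/450 nm) change over 30 min, room temperature.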

Test [2] has as its target Protein phosphatase 1D (Homo sapiens) (UniProt O15297). The experiment in a line: RapidFire Mass Spectrometry qHTS Assay for Modulators of WT P53-Induced Phosphatase 1 (WIP1) (AID 1347424).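 Further: amount of dephosphorylated VEPPL-S-QETFS peptide product formed by WIP1; series mostly up to about 63 µM.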 The gist of the method:
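10 nM WIP1 preincubated with compounds 1 hr at room temperature in pH 7.5 Tris buffer with 30 mM MgCl2, 1 mM TCEP; 2 uM VEPPL-pS-QETFS phosphopeptide for 5 min, formic acid quench; dephosphorylated product quantified by RapidFire MS against labelled standard.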
(qHTS replaces the single test concentration by a dilution series.)

For test [3] the target is unchanged. As to the kind of experiment: Rhodamine-PBP qHTS Assay for Modulators of WT P53-Induced Phosphatase 1 (WIP1) (AID 1347425). In short, it runs like this:
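Read-out: Rhodamine-PBP fluorescence (ex 525/em 598 nm) for released Pi, read each minute for 11 min after adding 10 uM VEPPL-pS-QETFS; signal taken as f1 minus pre-substrate f0. Enzyme 5 nM WIP1 with 1 hr room-temperature compound preincubation.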

Test [4] can be described thus: Validation qHTS assay for inhibitors of Activation Induced Cytidine Deaminase (AID): UDG Counterscreen signal (AID 1347427). In short, it runs like this: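 Counterscreen read of UDG activity (2 U/mL, 4/3x) in the FRET deamination format with AID (1 uM, 4/3x), DJC20/DJC23 substrates (250 nM, 4x), 4 h at room temperature. NaOH stop, fluorescence at 560 ex/665 em.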
The target of test [5] is Single-stranded DNA cytosine deaminase (Homo sapiens) (UniProt Q9GZX7). As to the kind of experiment: Validation qHTS assay for inhibitors of Activation Induced Cytidine Deaminase (AID): AID signal (AID 1347429). The gist of the method: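 Fluorescence at 540 nm excitation and 590 nm emission reports ssDNA cytosine deamination by AID, with UDG in the same well. Compound-treated reactions ran 4 hr at room temperature with DJC20/DJC23 substrate, followed by 30 min NaOH treatment.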

Test [6] is described as follows: Primary qHTS for inhibitors of La Crosse Virus (LACV) - induced cell death in SH-SY5Y cells (AID 1508616).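 Further: top concentration of the series differs between compounds; higher means more rescue of cells from virus-induced death.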 The gist of the method:
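Protection against LACV-induced cell death is scored in SH-SY5Y cells exposed to compounds and virus (0.01 MOI) for 6 days. Data normalized to virus-infected DMSO wells and virus-free DMSO wells.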

For test [7], the target named is Calcium and integrin-binding protein 1 (Homo sapiens) (UniProt Q99828). The experiment in a line: Primary qHTS for Identification of Calcium Integrin Binding Protein 1 (CIB1) Competitor (AID 1508620). Further: top concentration of the series differs between compounds. The gist of the method: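 Fluorescence polarization competition: GST-tagged CIB1 (1 uM final) preincubated with compound 15 min at room temperature, then FITC-labelled alphaIIb peptide (100 nM final) added. After 15 min at room temperature, polarization read at Ex 480/Em 540.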

The nature of test [8]: Counterscreen qHTS for small molecule stabilizers of the endoplasmic reticulum resident proteome: GLuc-NoTag assay (AID 1508627). Further: potency means the concentration at half of the fitted maximal effect. In short, it runs like this: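 SH-SY5Y cells stably expressing constitutively secreted GLuc without SERCaMP tag, exposed to compound for 19 hr, then to 100 nM thapsigargin for 4 hr at 37C. Medium luciferase was read by coelenterazine luminescence without lysis.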
Background: A counterscreen serves to expose hits that act by an unwanted route or on another target.

Test [9] is described as follows: qHTS to identify inhibitors of the type 1 interferon - major histocompatibility complex class I in skeletal muscle: primary screen against the NCATS LOPAC collection (AID 1347405).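 Further: lytic HiBiT luminescence reporting HLA-B protein level.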 Further: potency means the concentration at half of the fitted maximal effect. In short, it runs like this:
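Luminescence from HiBiT fused to endogenous HLA-B in CRISPR-engineered human myoblasts served as the read-out. Cells received 4.0 ng/ml IFN-beta plus compound (seven concentrations, 1:4.3 steps, highest 46 uM final) for 24 hrs before lytic detection.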

Test [10] is described as follows: qHTS to identify inhibitors of the type 1 interferon - major histocompatibility complex class I in skeletal muscle: primary screen against the NCATS Pharmaceutical Collection (AID 1347407). Further: potency means the concentration at half of the fitted maximal effect. The gist of the method: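 Luminescence from HiBiT-tagged endogenous HLA-B*08:01 served as the read-out of IFN-beta-induced MHC class I in CRISPR-engineered C25cl48 myoblasts. Cells received 4 ng/ml IFN-beta plus compound (high final 46 uM, […]) for 24 h.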

Test [11] in a line: qHTS for inhibitors of adenylyl cyclases using a fission yeast platform: a pilot screen against the NCATS LOPAC library (AID 1347410). In short, it runs like this:
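Fission yeast qHTS: CHP2027 cells (AC9-GNAS-PDE4D2, fbp1-GFP), 5x10^6 cells/mL working density, EMM + His/Lys/Ura; LOPAC at up to 57 µM final; 18 h dark, 30C; GFP by laser cytometry. DPI positive control, DMSO vehicle.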

Test [12] is described as follows: Primary qHTS for small molecule stabilizers of the endoplasmic reticulum resident proteome: Secreted ER Calcium Modulated Protein (SERCaMP) assay (AID 1508630). The gist of the method: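 GLuc-SERCaMP-expressing SH-SY5Y cells, pretreated 16 h with compound, are challenged with thapsigargin to empty ER calcium stores; after 4 h, coelenterazine is added directly to the medium and luminescence is imaged.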

Test [13] can be described thus: qHTS to identify inhibitors of the type 1 interferon - major histocompatibility complex class I in skeletal muscle: primary screen against the NCATS Mechanism Interrogation Plate v5.0 (MIPE) Libary (AID 1347411). Further: nearly all actives have a fitted effect of over 65% in size. The gist of the method:
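Luminescence from HiBiT-tagged endogenous HLA-B*08:01 served as the MHC class I read-out. CRISPR-engineered C25cl48 human myoblasts received 4.0 ng/ml IFN-beta plus compound for 24 hrs, with an 11-point, 1:3 series topping at 46 uM final.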

Test [14] addresses Calcium and integrin-binding protein 1 (Homo sapiens) (UniProt Q99828). As to the kind of experiment: Validation qHTS for Identification of Calcium Integrin Binding protein 1 (CIB1) Competitor (AID 1508618). The gist of the method:
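CIB1-GST (1 uM final) in 5 mM HEPES pH 7.4, 125 mM NaCl, 5 mM CaCl2, 0.01% Tween20 was preincubated 15 min at room temperature with compound (up to 114 uM), then FITC-alphaIIb peptide (100 nM) added for 15 min; fluorescence polarization read.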

Test [15] has the same target. As to the kind of experiment: Confirmatory qHTS for Identification of Calcium Integrin Binding Protein 1 (CIB1) Competitor (AID 1508617). Further: potency means the concentration at half of the fitted maximal effect; nearly all actives have a fitted effect of over 65% in size. The gist of the method:
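Fluorescence polarization competition: CIB1-GST (1 uM final) in 5 mM HEPES pH 7.4, 125 mM NaCl, 5 mM CaCl2, 0.01% Tween20 preincubated 15 min RT with compound (up to 114 uM), then FITC-alphaIIb peptide (100 nM) added, 15 min RT.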

The nature of test [16]: Vero cells viability qHTS for Zika virus inhibitors (AID 1347167). In short, it runs like this:
(§1)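 Cells seeded at 2.5 x 10^5 cells/mL in DMEM with 4% FBS and attached overnight at 37 degrees C, then exposed to compound for 24 to 48 hours. Viability read as ATP content by CellTiter Glo luminescence.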

Test [17] is described as follows: HepG2 cells viability qHTS for Zika virus inhibitors (AID 1347168). In short, it runs like this:
as §1

Test [18] in a line: Tertiary RLuc qRT-PCR qHTS assay for Zika virus inhibitors (AID 1347169). Further: top concentration of the series differs between compounds; nearly all actives have a fitted effect of over 55% in size. The gist of the method: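 Vero, 1,000 cells/well, o/n 37 C; cpd pinned in DMSO; ZIKV-RLuc Cambodian, MOI 1-2, 48-72 h 37 C; live-cell RLuc substrate, lum read at 1-1.5 h.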

Chain of Calcium and integrin-binding protein 1 (Homo sapiens) (Q99828 whole entry, looked up): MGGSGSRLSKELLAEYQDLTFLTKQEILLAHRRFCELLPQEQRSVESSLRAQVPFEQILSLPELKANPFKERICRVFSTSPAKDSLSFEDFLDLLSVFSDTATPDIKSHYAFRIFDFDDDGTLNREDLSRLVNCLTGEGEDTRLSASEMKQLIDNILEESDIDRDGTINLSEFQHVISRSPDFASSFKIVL
Chain of Single-stranded DNA cytosine deaminase (Homo sapiens) (Q9GZX7 whole entry, looked up): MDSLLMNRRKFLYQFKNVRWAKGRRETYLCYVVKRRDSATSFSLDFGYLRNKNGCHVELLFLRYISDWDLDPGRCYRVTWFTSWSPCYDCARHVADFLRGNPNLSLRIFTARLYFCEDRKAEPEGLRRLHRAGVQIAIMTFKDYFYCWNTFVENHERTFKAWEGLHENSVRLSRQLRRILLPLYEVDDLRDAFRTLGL
Chain of Protein phosphatase 1D (Homo sapiens) (O15297 whole entry, looked up): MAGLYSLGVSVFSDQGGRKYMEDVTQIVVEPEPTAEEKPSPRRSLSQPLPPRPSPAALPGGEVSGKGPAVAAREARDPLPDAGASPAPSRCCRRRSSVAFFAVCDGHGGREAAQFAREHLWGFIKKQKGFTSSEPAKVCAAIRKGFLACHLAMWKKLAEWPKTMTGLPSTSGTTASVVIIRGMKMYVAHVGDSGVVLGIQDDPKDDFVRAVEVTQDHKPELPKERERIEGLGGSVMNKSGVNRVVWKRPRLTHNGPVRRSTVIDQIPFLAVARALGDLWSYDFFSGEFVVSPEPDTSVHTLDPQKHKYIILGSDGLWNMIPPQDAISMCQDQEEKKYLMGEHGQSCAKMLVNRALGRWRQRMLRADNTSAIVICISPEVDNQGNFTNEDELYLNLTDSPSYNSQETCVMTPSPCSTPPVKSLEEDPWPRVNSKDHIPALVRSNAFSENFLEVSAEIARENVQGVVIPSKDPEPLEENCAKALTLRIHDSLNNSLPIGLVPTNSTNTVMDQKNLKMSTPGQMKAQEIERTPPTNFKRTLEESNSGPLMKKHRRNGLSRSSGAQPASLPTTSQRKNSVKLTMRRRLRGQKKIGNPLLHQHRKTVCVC
Chain of Lysine-specific demethylase 5B (Homo sapiens) (Q9UGL1 whole entry, looked up): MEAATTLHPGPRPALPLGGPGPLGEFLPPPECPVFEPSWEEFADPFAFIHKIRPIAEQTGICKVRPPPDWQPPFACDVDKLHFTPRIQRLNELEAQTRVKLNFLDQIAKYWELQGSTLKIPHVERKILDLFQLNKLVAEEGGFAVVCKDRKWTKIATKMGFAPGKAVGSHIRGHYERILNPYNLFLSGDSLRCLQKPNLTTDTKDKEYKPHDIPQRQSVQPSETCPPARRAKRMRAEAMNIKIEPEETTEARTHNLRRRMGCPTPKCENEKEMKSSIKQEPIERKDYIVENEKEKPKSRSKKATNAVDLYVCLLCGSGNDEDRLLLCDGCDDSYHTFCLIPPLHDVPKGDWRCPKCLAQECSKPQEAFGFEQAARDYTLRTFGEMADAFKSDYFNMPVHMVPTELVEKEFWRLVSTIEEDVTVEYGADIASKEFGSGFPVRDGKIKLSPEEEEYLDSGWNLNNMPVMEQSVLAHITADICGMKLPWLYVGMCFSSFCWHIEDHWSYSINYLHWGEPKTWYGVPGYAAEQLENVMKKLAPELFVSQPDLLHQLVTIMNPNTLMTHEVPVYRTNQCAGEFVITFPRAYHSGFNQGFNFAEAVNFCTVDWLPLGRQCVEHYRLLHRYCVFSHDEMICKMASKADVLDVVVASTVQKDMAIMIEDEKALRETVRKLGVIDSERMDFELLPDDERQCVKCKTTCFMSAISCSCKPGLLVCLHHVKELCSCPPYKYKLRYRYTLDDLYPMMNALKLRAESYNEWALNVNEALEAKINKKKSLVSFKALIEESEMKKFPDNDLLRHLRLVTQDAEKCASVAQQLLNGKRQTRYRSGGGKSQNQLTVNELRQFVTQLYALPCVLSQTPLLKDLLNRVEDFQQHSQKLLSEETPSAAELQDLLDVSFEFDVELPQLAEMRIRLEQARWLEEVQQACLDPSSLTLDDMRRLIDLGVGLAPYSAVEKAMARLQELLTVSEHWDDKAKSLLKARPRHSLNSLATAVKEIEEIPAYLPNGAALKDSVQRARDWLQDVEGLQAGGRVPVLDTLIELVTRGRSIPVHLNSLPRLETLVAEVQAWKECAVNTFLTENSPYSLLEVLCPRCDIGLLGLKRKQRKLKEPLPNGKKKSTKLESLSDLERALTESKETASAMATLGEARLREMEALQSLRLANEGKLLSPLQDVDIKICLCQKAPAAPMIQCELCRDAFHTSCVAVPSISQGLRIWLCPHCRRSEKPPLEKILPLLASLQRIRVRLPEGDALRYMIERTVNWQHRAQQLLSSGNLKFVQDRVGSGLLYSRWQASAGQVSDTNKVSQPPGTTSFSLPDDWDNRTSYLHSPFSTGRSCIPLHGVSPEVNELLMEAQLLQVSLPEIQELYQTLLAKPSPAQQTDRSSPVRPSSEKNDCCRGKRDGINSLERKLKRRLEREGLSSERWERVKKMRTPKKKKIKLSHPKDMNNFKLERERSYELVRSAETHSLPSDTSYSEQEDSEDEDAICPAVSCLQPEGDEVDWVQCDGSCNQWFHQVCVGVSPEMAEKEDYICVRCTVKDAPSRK

With `CSc1ccc2c(c1)N(CCC1CCCCN1C)c1ccccc1S2` (stereo not drawn), the outcome in [1], in test [2], in test [3], in [6] and in test [7] was inactive. Also, the Potency result in test [4] and in test [5] was “inactive” each time. Besides, the Potency in [8] was 50.1 µM (active).
In the case of `CNCC(O)c1ccc(O)c(O)c1` (stereo not drawn), the Potency result in test [9], in test [10], in test [4] and in test [5] was “inactive” throughout. The result in test [11], in [2], in test [3] and in test [6] was inactive.
Consider `C[C@H](NC(CCc1ccccc1)C(=O)O)C(=O)N1CCC[C@H]1C(=O)O` (stereo partly drawn), for which the Potency entry in test [9], in [10] and in test [12] was “inactive” throughout. Moreover, the result in test [2], in test [3], in test [6] and in test [7] was inactive.
Take `CCN(CC)CCNC(=O)c1c(C)[nH]c(/C=C2\C(=O)Nc3ccc(F)cc32)c1C`: the Potency in test [9] was 10 µM (active); in test [10], 10.5 µM (active). Moreover, the result in [2], in test [6] and in test [7] was inactive.
For the compound `CCCCc1ncc(/C=C(\Cc2cccs2)C(=O)O)n1Cc1ccc(C(=O)O)cc1`, in test [9], the Potency result was “inactive”. Also, the compound was classed as inactive in test [11], in test [2], in test [3], in test [6] and in test [7].
`NC1CCN(c2cccc(Cl)n2)CC1`: the compound was called inactive in test [1], in test [2], in test [3], in test [6] and in test [7]. In addition, the Potency result in test [4], in test [5] and in [12] was “inactive” each time.
Regarding `CCCCN(CCCC)CC(O)c1cc(Cl)cc2c1-c1ccc(Cl)cc1/C2=C/c1ccc(Cl)cc1` (stereo not drawn), the Potency result in [9] and in test [13] was “inactive” throughout. The outcome in [2], in test [3], in test [6] and in test [7] was inactive.
Consider `COC(=O)C1=C(C)NC(C)=C(C(=O)OC)C1c1ccccc1[N+](=O)[O-]`, for which the Potency entry in [10], in test [4] and in test [5] was “inactive” throughout. Moreover, the compound was classed as inactive in test [2], in [3], in test [6] and in [7].
`C[C@H]1O[C@@H](n2cc(F)c(=O)[nH]c2=O)[C@H](O)[C@@H]1O`: the Potency entry in [9], in [10], in test [13] and in test [12] was “inactive” throughout. In addition, the compound was called inactive in [2], in [3], in test [6], in test [14] and in test [7].
Turning to `C=Cc1c(C)c2cc3[nH]c(cc4nc(cc5nc(cc1[nH]2)C(C)=C5CCC(=O)O)C(CCC(=O)O)=C4C)c(C)c3C=C`, the Potency entry in [9], in test [10], in test [4], in [5] and in test [12] was “inactive” throughout. Besides, the result in test [11], in [3] and in test [6] was inactive. In addition, the Potency in test [15] is 25.1 µM (active).
Take `CC(C)(O)c1ccccc1CC[C@@H](SCC1(CC(=O)O)CC1)c1cccc(/C=C/c2ccc3ccc(Cl)cc3n2)c1`: the Potency result in [16], in [18] and in test [10] was “inactive” each time. The compound was classed as inactive in test [17] and in test [6].
Take `CC(O)CN(CCN(CC(C)O)CC(C)O)CC(C)O` (stereo not drawn): the Potency result in [10] is “inactive”. Also, the result in test [2], in test [3], in test [6] and in test [7] was inactive.
With `CC1(C)S[C@@H]2[C@H](NC(=O)Cc3ccccc3)C(=O)N2[C@H]1C(=O)O` (tested in a mixture with another compound), in [10], the Potency result was “inactive”. The compound was called inactive in [2], in test [3], in test [6] and in [7].
`O=Cc1ccccc1C=O`: in test [10], the Potency result was “inactive”. For the same compound, the outcome in test [2], in test [3], in [6] and in test [7] was inactive.
